Reference: PubChem BioAssay AID488890 (Southern Research Specialized Biocontainment Screening …, 2010)
In all, about 320,000 compounds went through this assay and about 1,300 (0.41%) were called active. Inconclusive results (about 3%) are left out. No rule for the calls is given here. A selection follows. Measured potencies and affinities stand elsewhere.

test: growth inhibition of non-replicating M. tuberculosis (AID 488890); conditions: Mycobacterium tuberculosis non-replicating, at 25 µM, stronger effect = higher value;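 also: plate controls were DMSO cells for no effect and high antibiotic wells for full effect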

Going from `Cc1cccc(N2CC(C(=O)Nc3ccc4c(c3)OCCO4)CC2=O)c1C` (configuration not stated) to `COc1ccc(N2CC(C(=O)OCC(=O)Nc3cccc(C)c3C)CC2=O)cc1` (configuration not stated), the inhibition rises from -5.78% to -1.13%.

First: CCc1cc2c(=O)c(-c3nc(C)cs3)coc2cc1O
Second: Cc1cc2c(C)c(C)c(=O)[nH]c2cc1N
The inhibition of the first is higher: 13.5% for the first, 6.16% for the second.

Going from `COCCNC(=O)C1CCC(=O)N1S(=O)(=O)c1ccc(C)cc1` (configuration not stated) to `Cc1ccc(S(=O)(=O)N2CCCC2C(=O)NC2CCCCC2)cc1` (configuration not stated), the inhibition rises from 1.96% to 13.2%.

Compared with `Cc1[nH]n(-c2ccccc2)c(=O)c1C=Nc1cccc(F)c1`, `Cc1[nH]n(-c2ccccc2)c(=O)c1C=Nc1cccc2cccnc12` is higher in inhibition: 5.36% for the first, 33.6% for the second.

First: O=C(Cc1ccccc1F)N1CCN(CC(=O)N2CCCC2)CC1
Second: CCOC(=O)N1CCN(Cc2ccccc2Cl)CC1
The inhibition of the first is lower: 8.24% for the first, 10.7% for the second.

Going from `CCOC(=O)CSc1nnc(CCc2nc3ccccc3[nH]2)n1C` to `CCNc1nc(NCC)n2c(SCc3nc4ccccc4c(=O)[nH]3)nnc2n1`, the inhibition rises from -4.77% to 48.6%.

Compared with `COc1ccc2occ(C(=O)c3ccccc3)c2c1`, `Cc1ccc(C(=O)c2coc3ccc(OCC(=O)O)cc23)cc1` is lower in inhibition: 3.51% for the first, -4.9% for the second.

Compared with `CNC(=S)NNC(=O)c1cn(C)nc1C`, `Cc1occc1C(=O)NNC(=O)NC12CC3CC(CC(C3)C1)C2` is higher in inhibition: -3% for the first, 1.27% for the second.

Compared with `CCn1ccc(C(=O)NCCCN2CCCC2=O)n1`, `CCOCCCNC(=O)C1CC(=O)N(C2CCCC2)C1` (configuration not stated) is lower in inhibition: 5.42% for the first, -5.49% for the second.

First: Cc1c([N+](=O)[O-])c([N+](=O)[O-])nn1CC(=O)N1CCOCC1
Second: Cc1ccc(N)cc1NC(=O)CN1CCOCC1
The inhibition of the first is lower: 1.03% for the first, 6.66% for the second.

Compared with `O=C(O)C1C2C=CC(CC2)C1C(=O)O` (configuration not stated), `CCC(C)[C@H](NC(=O)c1cc2cc(Cl)ccc2n1C)C(=O)N1CCC(C(=O)O)CC1` (some centres not stated) is lower in inhibition: 1.2% for the first, 0.12% for the second.

First: O=C(C[C@@H]1C/C=C\CCCC(=O)OC[C@@H]2CCCN2C1=O)N[C@@H](CO)Cc1ccccc1
Second: O=C1CC(N2CCN(c3ccccc3O)CC2)C(=O)N1Cc1ccccc1 (configuration not stated)
The inhibition of the first is lower: 0.26% for the first, 72% for the second.

Going from `Cc1ccc(O)c(NC(=O)c2ccco2)c1` to `Cc1ccc(NC(=O)c2ccco2)cc1C`, the inhibition rises from 15.1% to 60.8%.

Going from `CS(=O)(=O)c1ccccc1-c1nnc(NC(=O)c2ccc(S(=O)(=O)N3CCCC3)cc2)o1` to `O=C(Nc1nnc(-c2ccco2)o1)c1ccc(S(=O)(=O)N2CCCC2)cc1`, the inhibition rises from -2% to 25.6%.

First: Cc1ccc(C)c(-c2nnc(NC(=O)CCS(=O)(=O)c3ccc(F)cc3)o2)c1
Second: CS(=O)(=O)c1ccc(-c2nnc(NC(=O)c3ccco3)o2)cc1
The inhibition of the first is lower: 41.4% for the first, 43.1% for the second.

Compared with `CS(=O)(=O)c1ccccc1-c1nnc(NC(=O)c2ccco2)o1`, `COc1cc(-c2nnc(NC(=O)c3ccco3)o2)cc(OC)c1OC` is lower in inhibition: 38.6% for the first, 12.9% for the second.

Going from `Cc1ccc2nsnc2c1NC(=O)c1ccc([N+](=O)[O-])o1` to `CC(C)(C)c1ccc2c(c1)OC(C(=O)N/N=C/c1ccc([N+](=O)[O-])o1)CO2` (configuration not stated), the inhibition rises from 75.4% to 77.1%.

Compared with `Cc1nc(-c2ccc(NC(=O)C(C)(C)C)cc2)c(-c2ccccc2)o1`, `Cc1ccc(-c2nnc(-c3ccc(NC(=O)c4ccco4)cc3)o2)cc1` is lower in inhibition: -0.61% for the first, -12.3% for the second.

Going from `Nc1cccc(C(=O)OCC(=O)NC2CCCc3ccccc32)c1` (configuration not stated) to `COc1cccc(C(=O)COC(=O)c2ccc(NC(C)=O)cc2)c1`, the inhibition rises from 6.1% to 61.7%.

First: O=C1c2ccccc2C(=O)N1CCOc1cccc(Br)c1
Second: COc1ccc(CN2C(=O)c3ccccc3C2OC)cc1 (configuration not stated)
The inhibition of the first is higher: 53.6% for the first, 43.5% for the second.

First: CCCCCC(=O)N/N=C(\C)c1ccc(NC(=O)c2ccco2)cc1
Second: O=C(Nc1cc(Cl)ccc1Cl)c1ccc(OC(=O)c2ccco2)cc1
The inhibition of the first is lower: 10.3% for the first, 49.5% for the second.

Compared with `CCNC(=O)C(=O)Nc1ccc(OC)c(Cl)c1`, `COc1ccc([N+](=O)[O-])cc1NC(=O)CCCOc1ccccc1` is higher in inhibition: -0.29% for the first, 12.4% for the second.

Going from `COc1ccc(Cc2nc3ccc(C(=O)N4C[C@@H](C)O[C@@H](C)C4)cc3o2)cc1OC` to `COc1ccc(CCNC(=O)c2nc(-c3cccs3)no2)cc1OC`, the inhibition rises from 17.8% to 62.8%.

First: c1ccc(-c2nn3c(C4CCCCC4)nnc3s2)nc1
Second: O=C(NCc1ccccn1)c1cccc(S(=O)(=O)N2CCCCC2)c1
The inhibition of the first is higher: 9% for the first, -1.8% for the second.

Compared with `Cc1nc(N2CCN(Cc3ccccc3)CC2)nc2c1C(=O)CC(c1ccco1)C2` (configuration not stated), `CN1CCN(Cc2cc(Cl)c3cccnc3c2OC(=O)c2cccs2)CC1` is higher in inhibition: 3.19% for the first, 51% for the second.

First: COc1cccc(-c2cccc(NC(=O)C3CCN(Cc4cccc(C)n4)CC3)c2)c1
Second: COc1cccc(CNC(=O)CN2CCC(c3nc4ccc(C)cc4[nH]3)CC2)c1
The inhibition of the first is lower: 5.93% for the first, 6.15% for the second.

First: CCc1ccc(NC(=S)N2CCN(C)CC2)cc1
Second: CCOC(=O)N1CCN(Cc2ccc(O)c3ncccc23)CC1
The inhibition of the first is lower: -4.9% for the first, 56.8% for the second.

Going from `Cc1ccc(C(=O)Nc2ccc(Oc3cccc(C(F)(F)F)c3)nc2)cc1` to `COc1cccc(-n2ccnc2SCC(=O)Nc2ccccc2)c1`, the inhibition rises from -15.4% to 2.78%.

Going from `O=C(NCc1ccccc1)c1nc(-c2cccs2)no1` to `O=C(/C=C/c1ccccc1)NCCc1ccccc1`, the inhibition falls from 15.8% to 1.5%.

First: CC(=O)c1ccccc1Oc1cc(NN2CCCCC2)c([N+](=O)[O-])cc1[N+](=O)[O-]
Second: Cc1cc(OC(C)C(=O)Nc2ccccc2C(=O)N2CCCC2)ccc1Cl (configuration not stated)
The inhibition of the first is higher: 30.5% for the first, 4.49% for the second.

Going from `Nc1ccc(C#Cc2ccc3c(=O)c4ccccc4oc3c2)cc1` to `Nc1ccc2oc3ccccc3c2c1`, the inhibition rises from 11.2% to 68.5%.

First: Cc1sc(NC(=O)c2oc3ccccc3c2C)c(C#N)c1C
Second: CC(=O)OCCCNc1cc(Sc2nc3ccccc3s2)c2nonc2c1[N+](=O)[O-]
The inhibition of the first is lower: 0.16% for the first, 7.19% for the second.

First: NS(=O)(=O)c1ccc(CCNCc2cc(Br)ccc2OCc2ccccc2)cc1
Second: NS(=O)(=O)c1ccc(CCNC(=O)C2COc3ccccc3O2)cc1 (configuration not stated)
The inhibition of the first is higher: 36% for the first, 7.64% for the second.

First: CCOc1ccc(N(C(=O)c2ccc(S(=O)(=O)N3CCCC3)cc2)C2C=CS(=O)(=O)C2)cc1 (configuration not stated)
Second: Cc1ccc(S(=O)(=O)N2CCC(C(=O)NC3CC(C)(C)NC(C)(C)C3)CC2)cc1
The inhibition of the first is higher: 2.41% for the first, -9.46% for the second.

First: CCN(CCn1cccn1)Cc1cn[nH]c1-c1ccc(-c2ccccc2)cc1
Second: O=C(N/N=C\c1ccc(-c2ccc([N+](=O)[O-])cc2)o1)C1COc2ccccc2O1 (configuration not stated)
The inhibition of the first is lower: 23% for the first, 42.2% for the second.

First: CCCC(=O)NC1C2CC3CC(C2)CC1C3 (configuration not stated)
Second: O=C(CNCc1ccccc1)NC1C2CC3CC(C2)CC1C3 (configuration not stated)
The inhibition of the first is higher: 66.5% for the first, 7.24% for the second.

First: O=C(CC1SC(N2CCCCC2)=NC1=O)Nc1cccc(C(=O)O)c1 (configuration not stated)
Second: CC(C)CNS(=O)(=O)c1ccccc1C(=O)N1CCCCC1
The inhibition of the first is lower: -10.1% for the first, 8.8% for the second.

Going from `Cn1ccnc1Sc1cc(NCCCO)c([N+](=O)[O-])c2nonc12` to `O=[N+]([O-])c1c(NCCCO)cc(SCc2ccco2)c2nonc12`, the inhibition falls from 77.2% to 70.1%.

Compared with `CC(=O)OCCNc1cc(SC(C)C)c2nonc2c1[N+](=O)[O-]`, `CCCSc1cc(NCCOC(C)=O)c([N+](=O)[O-])c2nonc12` is higher in inhibition: 65.7% for the first, 74.5% for the second.

First: COC(=O)CCSc1cc(NCCOC(C)=O)c([N+](=O)[O-])c2nonc12
Second: CCOC(=O)CNC(=O)CSc1nnc(C)c(=O)[nH]1
The inhibition of the first is higher: 72.4% for the first, -4.04% for the second.

Going from `COc1ccc(C(=O)NNC(=O)CCC(=O)NNC(=O)c2ccc(OC)cc2)cc1` to `CCc1ccc(C(=O)NNC(=O)c2ccc3c(=O)n4c(nc3c2)CCC4)cc1`, the inhibition falls from 8.31% to -9.87%.

Compared with `Cn1c(=O)c(Oc2cc(Cl)cc(Cl)c2)nc2ccccc21`, `COCCCNC(=O)c1ccc2c(c1)ncn2-c1ccc(C)cc1C` is lower in inhibition: 5.56% for the first, 5.06% for the second.

Going from `CSc1ncccc1C(=O)OCC(=O)N1CCCC1` to `O=[N+]([O-])c1cc(CN2CCCC2)c2cccnc2c1O`, the inhibition falls from 39.6% to -4.52%.

First: CCN(CC)S(=O)(=O)c1cc(C(=O)N=c2sccn2C)ccc1OC
Second: Cc1cc(C)c(S(=O)(=O)c2ccccc2C)c(OCCN(C)C)n1
The inhibition of the first is higher: 20.4% for the first, 6.46% for the second.

First: O=C(Oc1c(Cl)cc(Cl)c2cccnc12)N1CCOCC1
Second: OCCN1CCN(Cc2cc(Cl)c3cccnc3c2O)CC1
The inhibition of the first is lower: 2.11% for the first, 66% for the second.

Going from `Cc1ccc(NC(=O)CN2C(=O)NC3(CCCC3)C2=O)nc1` to `CC1CC(=O)C(C2c3ccccc3CCN2C(=O)CCl)C(=O)C1` (configuration not stated), the inhibition rises from -25.1% to 14.6%.

First: COc1ccccc1OCC(=O)/C=C1/N(C)c2ccccc2C1(C)C
Second: O=C(N/N=C/c1c[nH]c2ccccc12)C1COc2ccccc2O1 (configuration not stated)
The inhibition of the first is lower: 17.5% for the first, 26.6% for the second.

Going from `COc1ccc(CCN2C(=O)CC(N3CCN(S(=O)(=O)c4ccccc4)CC3)C2=O)cc1OC` (configuration not stated) to `COc1ccc(N2CC(C)Cn3c2nc2c3c(=O)n(Cc3ccc(C)cc3)c(=O)n2C)c(OC)c1` (configuration not stated), the inhibition rises from 13.8% to 17.9%.

Compared with `FC(F)(F)c1cccc(CON=C2CCN(c3ncc(C(F)(F)F)cc3Cl)CC2)c1`, `C/C(=C\c1ccccc1)C(=O)N1CCN(c2cccc(C(F)(F)F)c2)CC1` is higher in inhibition: -8.15% for the first, 22.2% for the second.

Going from `O=C(Nc1cc(Cl)ccc1Cl)c1ccco1` to `O=C(N/N=C/c1ccco1)C1COc2ccccc2O1` (configuration not stated), the inhibition rises from -1.55% to 4.17%.

Compared with `CN(Cc1ccc2c(c1)OCCO2)C(=O)CSc1ncnc2sccc12`, `Cn1cccc1/C=N\NC(=O)C1COc2ccc(C(C)(C)C)cc2O1` (configuration not stated) is higher in inhibition: 25.8% for the first, 78.1% for the second.

Going from `CCCc1cc(=O)[nH]c(SCC(=O)c2cc(C)n(CC(F)(F)F)c2C)n1` to `CC(C)(C)c1ccc2c(c1)OC(C(=O)N/N=C\c1ccncc1)CO2` (configuration not stated), the inhibition rises from 6.27% to 10.4%.

Compared with `C/C(=N\NC(=O)C1COc2ccccc2O1)c1ccc(Cl)s1` (configuration not stated), `CN(C)c1ccc(/C=N/NC(=O)C2COc3ccccc3O2)o1` (configuration not stated) is lower in inhibition: 76% for the first, 1.59% for the second.

First: O=C(N/N=C/c1cccc([N+](=O)[O-])c1)C1COc2ccccc2O1 (configuration not stated)
Second: O=C(N/N=C\c1ccc(O)c([N+](=O)[O-])c1)C1COc2ccccc2O1 (configuration not stated)
The inhibition of the first is lower: 29.6% for the first, 57% for the second.

Going from `Cn1c(N)c(C(=O)CNC2CCCCC2)c(=O)n(C)c1=O` to `CCN1C(=O)CC(N2CCC(C(=O)N3CCCCCC3)CC2)C1=O` (configuration not stated), the inhibition rises from -15.1% to 77%.

Going from `CCCN1CCN(c2ccc([N+](=O)[O-])cc2C#N)CC1` to `CN1CCCC(OC(=O)c2ccccc2Br)C1` (configuration not stated), the inhibition falls from 2.83% to -1.81%.
